In the library only some 21% were active in any assay of this set; here they are far more common.
CHX counter = affects cycloheximide protein synthesis inhibition readout, counter-screen | cell reporter, cycloheximide protein synthesis inhibition counterscreen | max response, % | actives 12% (n = 300,000) | AID 2314; in the data active = max response mostly above about 13%, no sharp cut-off; inactive = mostly below about 14%; note: read at 38.3 µM for the half of the compounds with a filed dose
Shiga inhibitor = blocks Shiga toxin action in Vero cells; Vero cells, Shiga toxin protein synthesis inhibition reporter; inhibition, % at 38.7 µM; actives 9.2% (n = 290,000); AID 2315; in the data active = inhibition mostly above about 28%, no sharp cut-off; inactive = mostly below about 43%
Pf growth 48h = P. falciparum growth inhibition at 48 hours (one generation); P. falciparum luciferase growth in erythrocytes, 48 h; Potency, µM (top dose mostly 28.7 µM), most hits filed as inhibitors; actives 5.9% (n = 310,000); AID 504832
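Firefly luciferase activity from engineered P. falciparum reports growth; inhibitors lower the luminescent signal. Cultures contained 2% hematocrit erythrocytes at 0.1% final parasitemia.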
Pf growth 96h = P. falciparum growth inhibition at 96 hours | P. falciparum luciferase reporter growth, 96 h | Potency, µM (top dose mostly 28.7 µM), usual class: inhibitors | actives 6.9% (n = 320,000)
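96 h incubation, 37 C, 5% CO2, of luciferase-reporter P. falciparum-infected RBCs (2% hematocrit, 0.05% parasitemia final) with test compounds; endpoint luminescence.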
NS1 inh = influenza NS1 inhibition; actives 0.4% (n = 270,000); Potency, µM (titrated, usually from 46.1 µM); calls by dose curve; note: actives are rising curves; nearly all actives have a fitted effect of over 50% in size
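OD600 was taken as the measure of yeast growth restored by compound in an NS1-expressing S. cerevisiae strain. Cells had been washed out of glucose medium and diluted 1:100 into galactose -URA medium, pH 6.0.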
Sm TGR inh = blocks Schistosoma mansoni thioredoxin glutathione reductase; Q962Y6; purified TGR, DTNB reduction, TNB absorbance 405 nm; Potency, µM (doses to about 114 µM), most hits filed as inhibitors; actives 3% (n = 360,000); note: nearly all actives have a fitted effect of over 60% in size
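First, TGR (20 nM dispensed) and NADPH were mixed with compound. Second, a 15 min room-temperature incubation followed. Third, further NADPH and then DTNB were added to start the reaction. Finally, TNB absorbance was monitored kinetically.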
Numbers stand for hits; n = inactive; u = inconclusive; x = not tested or not shown; [ ] = remark or other dose. Unless noted, calls come from the whole dose curve; as a rule, active = well fitted curve in the direction sought with a large enough effect; inconclusive = small, poorly fitted or top-dose-only effect, or another doubt; inactive = no such curve, though single readings can be large; an effect the other way counts as inactive or inconclusive.

SMILES | CHX counter | Shiga inhibitor | Pf growth 48h | Pf growth 96h | NS1 inh | Sm TGR inh
O=C(Nc1nc(=O)[nH]s1)c1ccccc1 | n | n | n | n | x | n
Nc1ccc2nc(-c3cccnc3)[nH]c2c1 | 15 | n | u | n | n | n
O=c1c2ccccc2nc2ccccn12 | 42 | 70 | n | n | x | n
NC(=O)C1CCN(c2ncnc3c(-c4ccccc4)nsc23)CC1 | 50 | 51 | n | n | n | n
COc1cccc(C2/C(=C(\O)c3ccc(OC)c(OC)c3)C(=O)C(=O)N2c2cc(C)on2)c1 (stereo unspecified) | n | n | n | 5.22µM | n | n
O=C(NCCN1C(=O)S/C(=C/c2cccnc2)C1=O)C1CC(=O)N(Cc2ccccc2)C1 (stereo unspecified) | n | n | n | n | x | n
Clc1ccc2nc(N3CCCCC3)sc2c1 | 39 | 82 | n | u | n | n
CC(=O)Nc1ccc(C(C#N)c2ccccc2)cc1 (stereo unspecified) | n | n | n | n | n | n
Cc1ccc2nc(NC(=O)COC(=O)c3ccncc3)sc2c1 | 35 | 66 | n | n | x | n
CCOC(=O)/C(=N\Nc1ccccc1)N1CC1 | 19 | n | n | n | n | n
Cc1c(NC(=O)c2ccc3c4c(cccc24)CC3)c(=O)n(-c2ccccc2)n1C | n | n | n | x | u | n
Cc1ccc([N+](=O)[O-])c(Oc2ncnc3c2oc2ccccc23)c1 | x | x | x | x | x | n
Cc1cc(NC(=O)c2ccc3c(c2)OCO3)no1 | 29 | 106 | n | n | n | u
COc1ccccc1OCc1ccc(C(=O)NN)o1 | 19 | 42 | n | n | n | n
COc1cccc(CNC(=O)CCC2CCCN(C(=O)c3ccccc3N(C)C)C2)c1 (stereo unspecified) | n | n | u | u | n | 79µM
c1coc(CNc2ncnc3[nH]ncc23)c1 | n | n | u | n | n | n
CCN1CCN(CC(=O)Nc2nc3ccc(C)cc3s2)CC1 | n | n | n | n | n | n
O=c1[nH]c2ccccc2c2nc3ccccn3c12 | 40 | 51 | n | n | n | n
Cc1ccc(OCc2nnc(N)s2)cc1 | 28 | 27 | n | u | n | n
CC(Oc1ccc(Cl)cc1Cl)C(=O)Nc1ncccn1 (stereo unspecified) | 22 | n | x | u | n | n
CCCNC(=O)C(Cc1cccc(Cl)c1)NC(=O)c1ccccc1 (stereo unspecified) | x | x | u | n | x | n
Cc1cccc2nc(CSc3nnc(N)s3)cn12 | 22 | 65 | n | n | x | n
Nc1cccc(C(=O)Nc2ccc3nc(-c4cccnc4)[nH]c3c2)c1 | n | n | n | n | u | n
CCCCc1c(C)c(C#N)c2nc3ccccc3n2c1Nc1c(C)n(C)n(-c2ccccc2)c1=O | n | n | 1.9µM | 2.1µM | n | n
Cc1ccc(Nc2nc(N)nc(CN3CCN(C(=O)c4ccco4)CC3)n2)cc1Cl | n | n | u | 7.4µM | n | 40µM
SMILES | CHX counter | Shiga inhibitor | Pf growth 48h | Pf growth 96h | NS1 inh | Sm TGR inh
Cc1ccc(NC(=O)Nc2cccs2)nc1 | 38 | 94 | n | x | n | n
CCc1ccc(CNC(=O)c2ccc3c(c2)c(C)c(C)n3Cc2ccccc2)cc1 | x | x | x | x | x | n
Cc1ccc(CSc2nc3ccsc3c(=O)n2Cc2ccccn2)cc1 | n | n | n | n | n | n
CCCCN(CC)c1nc(N)c(C#N)c(CC#N)c1C#N | n | n | x | 3.3µM | n | n
CCCOc1ccc(C(=O)N2CCCc3ccccc32)cc1 | 15 | n | u | x | n | n
Cc1c(Cl)cccc1Nc1nn2c(=O)c3ccc(C(=O)NCCc4ccccc4)cc3nc2s1 | x | x | x | x | x | n
Cc1cc(C)n(-c2ccc(C(=O)OCC(=O)Nc3cc(S(C)(=O)=O)ccc3Cl)cc2)n1 | x | x | n | n | x | n
COc1ccc(CNC(=O)C(C)N2Cc3ccccc3C2=O)cc1 (stereo unspecified) | x | x | x | x | x | n
Cc1cc(SCc2cccc(C(F)(F)F)c2)nc(=O)[nH]1 | n | n | n | n | n | n
Cc1nc(N2CCOCC2)c2c(C(=O)N(C)c3ccccc3)c(C)oc2n1 | x | x | x | x | x | n
CSc1ccc(CCNC(=O)CSc2ccsc2[N+](=O)[O-])cc1 | n | n | n | u | n | u
Cc1cccc(C(=O)O[C@@H]2[C@H](Cc3ccccc3)NS(=O)(=O)[C@H]3C[C@@H]4C=C[C@]23O4)c1 | x | x | u | 9.3µM | x | n
O=Cc1c(SCCO)nc2ccccn2c1=O | n | n | n | n | n | n
CC(CNC(=O)c1cc2ccccn2n1)c1ccccc1 (stereo unspecified) | x | x | x | x | x | n
CC(C)(C)c1cc(C(=O)N2CCc3ccccc32)ccn1 | n | 40 | u | n[5.75 µM] | n | n
CCNC(=O)/C(C#N)=C/c1c(N2CCN(c3ccccc3)CC2)nc2ccccn2c1=O | 29 | 44 | n | n | n | n
CCN(CC)S(=O)(=O)c1ccc2c(c1)c(=O)c(C(=O)NCCc1ccc(OC)c(OC)c1)cn2C | n | n | u | u | n | n
CC(C)c1ccc(NC2CCCN(C(=O)c3cc(C(C)C)nc(N)n3)C2)cc1 (stereo unspecified) | n | n | n | 15µM | n | n
Cc1ccc(C(O)P(=O)(OC2CCCCC2)OC2CCCCC2)cc1 (stereo unspecified) | n | n | x | u | n | n
CCOc1cccc(OCCCCn2ccnc2)c1 | n | n | 11.7µM | n | n | n
Cc1csc(NC(=O)C(C)Oc2ccc(Cl)cc2C)n1 (stereo unspecified) | x | x | 13µM | u | x | n
CCn1cc(/C=N/NC(=O)c2ccc3c(c2)OCO3)c(C)n1 | 16 | n | n | x | n | n
CCc1nonc1NC(=O)c1oc2ccc(F)cc2c1C | 18 | n | n | u | n | n
Cc1c(Nc2c3c(c(C#N)c4nc5ccccc5n24)CCC3)c(=O)n(-c2ccccc2)n1C | n | n | n | n | n | 32µM
Cc1ccc(NS(=O)(=O)c2ccc3nc(-c4ccccc4)[nH]c3c2)cc1Cl | x | x | x | x | x | n
CC(C)Oc1ccc(CSc2ncn[nH]2)cc1 | 32.4 | 50.9 | n | n | n | n
O=C(O)c1c(-c2c3ccc(=O)cc-3oc3cc(O)ccc23)cc2ccccc2c1-c1ccccc1 | x | x | x | x | n | x
C=C1CN(CC(=O)OC)S(=O)(=O)c2ccccc21 | n | n | n | n | n | n
